FGF22 binding – binders of recombinant human FGF22 by thermal shift; activity (Tm shift, normalised), % at 9.99 µM; Q9HCT0; SYPRO orange fluorescence; percent of sucrose octasulfate shift, DMSO zero; 1.5% of 340,000 active;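 active = mean Tm shift, scaled 0 neutral to 100 positive control, at about 1.3% or above, every replicate too, limit read from the data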
Target sequence (Q9HCT0 whole entry, looked up): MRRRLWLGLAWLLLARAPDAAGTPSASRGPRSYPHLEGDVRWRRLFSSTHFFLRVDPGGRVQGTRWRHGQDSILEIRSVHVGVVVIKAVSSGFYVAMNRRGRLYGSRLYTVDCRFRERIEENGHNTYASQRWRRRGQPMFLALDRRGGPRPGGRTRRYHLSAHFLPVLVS
F508del corr – CFTR F508del correction in bronchial cells. activity (quench increase), % at 7.58 µM. CFBE cells, YFP halide quenching; stimulated with forskolin plus potentiator P3; % fluorescence drop versus neutral controls. 0.36% of 350,000 active;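 active = mean added fluorescence quench of at least 8% versus neutral control, with both replicates also reaching 8%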;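 also: cells transiently co-express mutant CFTR-F508del with the halide-sensitive YFP; corrector assay measuring rescue of mutant channel to the surface after 24 h compound exposure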
Vif inh – HIV Vif inhibition; HEK293T cells, Vif self-association by quenched fluorescence, imaging, 24 h; inhibition, % at 7.49 µM; 0.35% of 340,000 active; in the data active = inhibition above about 50%, passing the limit was not always enough
* marks the source's active call; other numbers are inactive results; · = no result shown. Shown are actives, neighbours in structure and some others; about 1.7% of the full set was active somewhere.

SMILES | FGF22 binding | F508del corr | Vif inh
CCC(=O)Nc1ccc2c(c1)OC[C@H](C)N(Cc1cccc(F)c1)C[C@H](C)[C@@H](OC)CN(C)C2=O | -0.1 | -2.1 | ·
CCn1cc(CN2CCc3c([nH]c4ccccc34)C2c2cccc(O)c2)c(C)n1 (stereo not drawn) | -0.2 | 1.5 | -14.1
Cc1cc(-c2nnc(SCC(=O)c3ccc(F)cc3)o2)no1 | 43.8* | 0.9 | 2.4
C[C@@H]1CCCCO[C@H](CN(C)Cc2ccc(C(F)(F)F)cc2)[C@H](C)CN([C@H](C)CO)C(=O)c2cc(NC(=O)NC3CCCCC3)ccc2O1 | 0.8 | -0.2 | ·
OC(CNCc1ccccc1Cl)COc1ccc(F)cc1 (stereo not drawn) | -0.5 | 1.4 | 65.1*
Cc1ccc(S(=O)(=O)N2CCN(Cc3ccsc3)CC2)cc1 | 43.0* | 0.4 | 6.9
CCN(CC)C(=S)SSC(=S)N(CC)CC | 0.2 | 14.1* | -9.8
Cc1ccc(N2C(=O)c3cccc4c([N+](=O)[O-])ccc(c34)C2=O)c2cccnc12 | 40.9 | 24.6* | 1.7
COc1ccc(S(=O)(=O)Nc2ccc3c(c2)C(=O)N([C@H](C)CO)C[C@H](C)[C@H](CN(C)Cc2ccncc2)OCCCC[C@@H](C)O3)cc1 | 0.0 | -1.1 | ·
CCC(=O)N(C)C[C@H]1Oc2cc(-c3cccc(OC)c3)ccc2S(=O)(=O)N([C@H](C)CO)C[C@H]1C | 0.0 | -1.1 | ·
CC(=O)c1ccc(NC(=S)NCCc2ccc(S(N)(=O)=O)cc2)cc1 | 1.2 | 1.6 | -3.7
CC(C)c1ccc2occ(-c3nn[nH]n3)c(=O)c2c1 | 44.4* | 0.4 | -12.9
COc1ccc(NC(=O)N(C)C[C@@H]2Oc3ccc(NS(=O)(=O)c4cccs4)cc3C(=O)N([C@@H](C)CO)C[C@H]2C)cc1 | 0.0 | 1.7 | ·
Cc1ccc(S(=O)(=O)Nc2ccc3c(c2)CC(=O)N([C@@H](C)CO)C[C@@H](C)[C@@H](CN(C)S(C)(=O)=O)O3)cc1 | -0.1 | 0.1 | ·
CC(C)NC(=O)CN1C(=O)C(=O)c2ccccc21 | · | · | -3.2
C[C@@H]1CCCCO[C@H](CN(C)C(=O)Nc2ccc3c(c2)OCO3)[C@@H](C)CN([C@H](C)CO)C(=O)c2cc(NC(=O)Nc3ccc(F)cc3)ccc2O1 | -0.7 | 1.1 | ·
Cc1cc(N2CCCC2)c(F)cc1/C=C\[N+](=O)[O-] | -0.1 | 28.1* | 1.8
CCCn1c(SCC(=O)NC(=O)NC(C)(C)C)n[nH]c1=O | 43.2* | 6.7 | 1.1
Cc1ccc(CNC(C)(C)CO)cc1 | · | · | -4.6
O=c1[nH]c(/C=C/c2ccc([N+](=O)[O-])cc2)c([N+](=O)[O-])c(=O)[nH]1 | 0.1 | 1.7 | 2.3
COc1ccc(-c2nc(-c3cccc(C)c3)no2)cc1OC | 0.0 | 10.1* | 12.3
COc1cccc(/C=c2\s/c(=C/C(=O)c3ccc(C)cc3)[nH]c2=O)c1OC | · | · | 11.0
CCCC(=O)Nc1ccc2c(c1)C(=O)N(C)[C@@H]1CC[C@H](CC(=O)NC3CCCC3)O[C@H]1CO2 | -0.5 | -2.6 | ·
COc1cc(C2c3cc4c(cc3OC(NNC(N)=O)C2C)OCO4)cc(OC)c1OC (stereo not drawn) | -0.2 | 1.5 | -11.2
COc1cc(/C=C(\C#N)C(=O)c2c[nH]c3ccccc23)cc(OC)c1O | 0.2 | 17.2* | 7.2
SMILES | FGF22 binding | F508del corr | Vif inh
COc1ccc(/C(O)=C/C(=O)C(=O)NNC(=O)C(O)(c2ccccc2)c2ccccc2)cc1 | · | · | -0.5
O=C(NCCN1C(=O)S/C(=C\c2ccc(OC(F)F)cc2)C1=O)c1cnccn1 | 0.0 | 13.2* | 1.5
O=C(NC1=NCCS1)c1ccc(F)c(S(=O)(=O)N2CCOCC2)c1 | -0.2 | -1.2 | -1.0
COc1cc(CC(=O)OCC(=O)Nc2ccc(N3CCOCC3)cc2)cc(OC)c1OC | 42.2 | -1.8 | -1.1
CN(C)CCCNC(=O)C[C@@H]1CC[C@H]2[C@H](COc3ccc(NC(=O)c4ccc5c(c4)OCO5)cc3C(=O)N2C)O1 | -0.1 | 1.5 | ·
CC(C)(C)Nc1nc(Cl)nc(NCCN2CCOCC2)n1 | 0.1 | 1.5 | 12.8
COC(=O)C1=CN(c2ccc(OC)cc2OC)C(N)=C(C#N)C1c1ccccc1F (stereo not drawn) | 0.1 | 9.8* | ·
COc1ccc(NC(=O)Nc2ccc3c(c2)[C@H]2C[C@H](CC(=O)NCCc4ccccc4)O[C@H](CO)[C@H]2O3)cc1 | 0.0 | 1.9 | ·
COc1cc(OC)c(/C=N/NC(N)=S)cc1Br | -0.2 | · | 1.0
COc1ccc([N+](=O)[O-])cc1NC(=O)c1ccc(CN(c2ccc(C)c(C)c2)S(C)(=O)=O)cc1 | 0.7 | 1.8 | 14.9
O=C(COC(=O)CCC(=O)c1ccc(Cl)cc1)NCc1ccc(F)cc1 | 43.1* | 0.8 | 2.9

High-throughput results (PubChem BioAssay)
